Assay [1] can be described thus: qHTS assay to identify small molecule antagonists of the estrogen receptor beta (ER-beta) signaling pathway - cell viability counter screen (AID 1259382; active = well fitted curve in the direction sought with a large enough effect in the repeat runs; an effect the other way counts as inactive or inconclusive;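 note: HEK293T cells carrying ER-beta-UAS-bla reporter stimulated with estradiol; series mostly up to about 92 µM; nearly all actives have a fitted effect of over 55% in size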). The gist of the method: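 CellTiter-Glo ATP luminescence measured after the LiveBLAzer read in the same wells; ER-beta-UAS-bla HEK293T cells, 16 hr compound treatment with 1nM 17-beta-estradiol agonist at 37C, 5% CO2.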
For orientation: qHTS replaces the single test concentration by a dilution series.

Assay [2] is described as follows: qHTS assay to identify small molecule agonists or antagonists of the thyroid stimulating hormone receptor (TSHR) signaling pathway - wild type cell line counter screen (AID 1259384). The gist of the method: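 Counter screen in untransfected Hek293: compounds (15-point titration, triplicate) plus phosphodiesterase inhibitor Ro20-1724 added after 18 h plating; 30 min RT. Intracellular cAMP via competitive d2/cryptate immunoassay, 1 h incubation.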

Assay [3] concerns the target Thyrotropin receptor (Homo sapiens) (UniProt P16473). Put plainly: qHTS assay to identify small molecule antagonists of the thyroid stimulating hormone receptor (TSHR) signaling pathway (AID 1259385). Note: nearly all actives have a fitted effect of over 20% in size. The gist of the method:
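Antagonist mode: compound-treated TSHR-expressing HEK293 cells were stimulated with 1.5 ng/mL TSH (final) in presence of Ro20-1724 for 30 min at RT. HTRF cAMP detection after 1 h; each compound tested at 15 concentrations, triplicate.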

In assay [4] the target is Progesterone receptor (Homo sapiens) (UniProt P06401). In words: qHTS assay to identify small molecule agonists of the progesterone receptor (PR) signaling pathway (AID 1346784). Note: nearly all actives have a fitted effect of over 30% in size. The gist of the method: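 PR-UAS-bla HEK 293T cells (beta-lactamase reporter under UAS) in 2% charcoal-stripped FBS, dosed with 23 nL compound after 6 hr, incubated 16hr at 37C. LiveBLAzer B/G FRET substrate added, fluorescence read after 2 hours.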

Assay [5] can be described thus: qHTS assay to identify small molecule antagonists of the progesterone receptor (PR) signaling pathway - cell viability counter screen (AID 1346798; active = well fitted curve in the direction sought with a large enough effect in the repeat runs; an effect the other way counts as inactive or inconclusive; note: series mostly up to about 92 µM; nearly all actives have a fitted effect of over 50% in size). In outline:
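PR-UAS-bla HEK293T cells, 3,000/well in 2% charcoal-stripped FBS medium, dosed with compounds plus R5020 agonist and incubated 16 h at 37C. Viability then measured in the same wells by CellTiter-Glo luminescence after 30 min at RT.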

Assay [6] is described as follows: qHTS assay to identify small molecule agonists of the progesterone receptor (PR) signaling pathway - cell viability counter screen (AID 1346799). Note: nearly all actives have a fitted effect of over 45% in size. In outline:
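Counter screen in the PR-UAS-bla HEK293T wells (2% charcoal-stripped FBS, 16 h compound exposure at 37 C) after the bla read. CellTiter-Glo added, 30 min at room temperature, luminescence read as cell viability.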

The nature of assay [7]: qHTS assay to identify small molecule antagonists of the TGF-beta/Smad signaling pathway - cell viability counter screen (AID 1346824; active = well fitted curve in the direction sought with a large enough effect in the repeat runs; an effect the other way counts as inactive or inconclusive; note: nearly all actives have a fitted effect of over 50% in size). In outline: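 Cytotoxicity counter-screen run in the same wells as the beta-lactamase Smad reporter read: CellTiter-Glo luminescence after 30 min at room temperature. HEK 293T SBE-bla cells had 5 hr compound exposure at 37 C with TGF-beta1 (0.25 ng/mL stock).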

Assay [8] in a line: qHTS assay to identify small molecule agonists of the estrogen receptor alpha (ER-alpha) signaling pathway in the presence of an antagonist - cell viability counter screen (AID 1259386; active = well fitted curve in the direction sought with a large enough effect in the repeat runs; an effect the other way counts as inactive or inconclusive;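 note: series mostly up to about 92 µM; cells exposed to compounds for 22 h at 37 °C before the viability read; nearly all actives have a fitted effect of over 30% in size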). In outline: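 Using estrogen-depleted VM7Luc4E2 cells, the 15-concentration compound series was applied together with 10.0nM ICI-182,780 and incubated 22hr at 37C/5% CO2. Cell viability was then scored by CellTiter-Fluor.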

The target in assay [9] is Estrogen receptor (Homo sapiens) (UniProt P03372). Put plainly: qHTS assay to identify small molecule agonists of the estrogen receptor alpha (ER-alpha) signaling pathway in the presence of an antagonist (AID 1259383). Note: top concentration of the series differs between compounds; nearly all actives have a fitted effect of over 15% in size. In outline: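 Luminescent ERE-luciferase reporter, VM7Luc4E2 cells (endogenous ER-alpha); 10.0nM ICI-182,780 final; 15-point compound titration; 22hr at 37C; ONE-Glo, 30min RT.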

Assay [10] addresses Progesterone receptor (Homo sapiens) (UniProt P06401). In words: qHTS assay to identify small molecule antagonists of the progesterone receptor (PR) signaling pathway (AID 1346795; active = well fitted inhibition curve with a large enough effect in the signal ratio in the repeat runs, not every such curve was filed as active; the % refers to the signal ratio; note: potency is the fitted concentration of half-maximal effect). In outline: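 PR-UAS-bla HEK293T cells with beta-lactamase reporter under UAS control, in 2% charcoal-stripped FBS, treated with compounds plus 1 nM promegestone (R5020, final) for 16 hr at 37C. Read-out: FRET beta-lactamase substrate fluorescence after 2 hr at room temperature.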

Structures are written as SMILES. Unmarked numbers belong to inactive results. Results filed as inconclusive are left out. The source made the active and inactive calls. Unless noted, calls come from the whole dose curve.
% is set by controls: 0 for no effect and ±100 for the full control effect.

Chain of Progesterone receptor (Homo sapiens) (P06401 whole entry, looked up): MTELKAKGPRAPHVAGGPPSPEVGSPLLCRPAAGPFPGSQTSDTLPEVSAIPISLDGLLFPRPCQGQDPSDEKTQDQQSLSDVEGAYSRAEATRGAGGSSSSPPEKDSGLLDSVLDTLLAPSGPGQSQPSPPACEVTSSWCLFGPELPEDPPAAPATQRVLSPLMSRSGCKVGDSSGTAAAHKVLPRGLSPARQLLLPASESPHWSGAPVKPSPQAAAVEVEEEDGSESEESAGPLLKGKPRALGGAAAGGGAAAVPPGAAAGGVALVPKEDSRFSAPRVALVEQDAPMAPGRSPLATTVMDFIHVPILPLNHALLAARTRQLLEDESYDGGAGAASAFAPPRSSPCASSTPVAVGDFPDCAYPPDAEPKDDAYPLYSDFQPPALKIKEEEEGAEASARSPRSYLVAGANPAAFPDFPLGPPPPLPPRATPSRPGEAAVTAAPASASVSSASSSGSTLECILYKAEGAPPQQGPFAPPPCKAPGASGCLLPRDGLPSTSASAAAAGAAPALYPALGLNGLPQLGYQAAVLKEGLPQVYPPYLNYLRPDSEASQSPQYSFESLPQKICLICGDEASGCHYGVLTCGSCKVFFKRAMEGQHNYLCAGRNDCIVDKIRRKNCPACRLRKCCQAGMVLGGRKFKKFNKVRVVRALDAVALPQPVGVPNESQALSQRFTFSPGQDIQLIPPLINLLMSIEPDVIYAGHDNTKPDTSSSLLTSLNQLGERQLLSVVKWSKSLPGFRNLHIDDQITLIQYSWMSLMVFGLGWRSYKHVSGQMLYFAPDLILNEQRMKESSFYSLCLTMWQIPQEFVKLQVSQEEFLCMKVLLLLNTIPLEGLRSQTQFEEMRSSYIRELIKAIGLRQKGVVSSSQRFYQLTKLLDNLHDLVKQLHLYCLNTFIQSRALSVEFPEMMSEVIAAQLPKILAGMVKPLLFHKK
Chain of Estrogen receptor (Homo sapiens) (P03372 whole entry, looked up): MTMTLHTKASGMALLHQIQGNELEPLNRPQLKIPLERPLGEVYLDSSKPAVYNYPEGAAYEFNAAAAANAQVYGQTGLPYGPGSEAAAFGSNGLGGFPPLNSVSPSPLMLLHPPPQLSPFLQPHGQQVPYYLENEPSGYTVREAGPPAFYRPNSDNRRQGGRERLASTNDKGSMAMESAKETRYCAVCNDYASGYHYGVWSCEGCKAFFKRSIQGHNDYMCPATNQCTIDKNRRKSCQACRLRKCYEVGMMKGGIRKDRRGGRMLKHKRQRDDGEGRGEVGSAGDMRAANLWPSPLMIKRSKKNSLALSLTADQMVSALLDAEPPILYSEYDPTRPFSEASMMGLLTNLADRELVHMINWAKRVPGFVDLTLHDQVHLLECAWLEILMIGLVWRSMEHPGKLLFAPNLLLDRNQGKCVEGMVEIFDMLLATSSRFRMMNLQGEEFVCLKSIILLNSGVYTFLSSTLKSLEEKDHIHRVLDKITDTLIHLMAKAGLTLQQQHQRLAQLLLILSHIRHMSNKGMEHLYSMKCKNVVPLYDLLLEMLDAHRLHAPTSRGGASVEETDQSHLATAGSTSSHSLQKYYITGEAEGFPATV
Chain of Thyrotropin receptor (Homo sapiens) (P16473 whole entry, looked up): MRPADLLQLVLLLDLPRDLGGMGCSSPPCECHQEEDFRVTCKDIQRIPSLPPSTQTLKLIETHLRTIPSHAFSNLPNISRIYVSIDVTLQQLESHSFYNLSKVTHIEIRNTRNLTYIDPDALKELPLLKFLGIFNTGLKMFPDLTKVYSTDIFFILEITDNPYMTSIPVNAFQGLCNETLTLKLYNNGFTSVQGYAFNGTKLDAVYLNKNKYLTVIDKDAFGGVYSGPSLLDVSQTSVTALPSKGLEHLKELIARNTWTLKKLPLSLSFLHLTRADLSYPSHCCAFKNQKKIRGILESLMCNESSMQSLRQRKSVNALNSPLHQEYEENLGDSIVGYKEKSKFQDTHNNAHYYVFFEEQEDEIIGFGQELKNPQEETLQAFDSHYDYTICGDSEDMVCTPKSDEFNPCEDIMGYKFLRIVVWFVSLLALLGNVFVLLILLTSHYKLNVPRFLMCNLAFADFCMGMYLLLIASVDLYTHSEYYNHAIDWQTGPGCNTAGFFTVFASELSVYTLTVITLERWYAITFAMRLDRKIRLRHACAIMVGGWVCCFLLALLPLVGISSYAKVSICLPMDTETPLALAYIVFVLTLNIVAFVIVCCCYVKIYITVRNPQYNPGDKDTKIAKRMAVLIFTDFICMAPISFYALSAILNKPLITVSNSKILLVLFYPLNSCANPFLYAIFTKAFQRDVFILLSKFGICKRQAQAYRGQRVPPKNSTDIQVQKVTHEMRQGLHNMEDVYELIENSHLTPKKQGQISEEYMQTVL

As to `O=S(=O)(O)c1ccc2c(N=Nc3ccc(S(=O)(=O)O)c4ccccc34)c(O)c(S(=O)(=O)O)cc2c1`, the figures for the activity change, negative = cytotoxicity in assay [1], in assay [5] and in assay [6] were -3.29% [at 8.39 µM], 12.1% [at 8.39 µM] and 18.6% [at 8.39 µM], respectively. For the same molecule, the cAMP activity change in [2] was -0.796% [at 8.39 µM]. Besides, the activity change, negative = inhibition in assay [3] is -3.96% [at 8.39 µM]. The activation in assay [4] is 2.07% [at 8.39 µM]. Also, the viability change, negative = cytotoxic in assay [7] was 5.53% [at 6.97 µM].
With `OCC1(CO)COCOC1`, the molecule was called inactive in assay [1], in [2], in assay [3], in assay [8], in [5] and in assay [7].
With `O=C(O)CSCC(=O)NC1CCSC1=O` (stereo not drawn), the outcome in [1], in [2], in [3], in [8], in assay [5] and in assay [7] was inactive. The Potency result in [4] was “inactive”.
With `OCCN1CCOCC1`, the Potency result in assay [9], in [4] and in [10] was “inactive” throughout. In addition, the molecule was called inactive in assay [2], in [3], in [8], in assay [5], in assay [6] and in [7].
Turning to `CC(=O)O[C@@H]1CC2CCC1(C)C2(C)C` (stereo partly drawn), the molecule was classed as inactive in [1], in assay [2], in [3], in [8], in assay [5] and in assay [6]. The outcome in assay [7] was inactive. Also, in [10], the Potency result is “inactive”.
As to `O=C1NC(c2ccccc2)(c2ccccc2)C(=O)N1COP(=O)(O)O`, the call in [1], in assay [2], in assay [3], in assay [8], in assay [5] and in assay [6] was inactive. The result in [7] was inactive. Moreover, the Potency result in assay [10] was “inactive”.
As for `CC(C)NCC(O)c1ccc2ccccc2c1` (stereo not drawn), the outcome in [1], in [3], in assay [8], in assay [5], in assay [6] and in [7] was inactive. Besides, the Potency entry in [4] and in assay [10] was “inactive” throughout.
For the molecule `C=CCCCCCCCC`, the molecule was called inactive in assay [1], in [2], in [3], in assay [8], in assay [5] and in [6]. Further, in assay [7], the result was inactive.
As to `c1ccc(B(c2ccccc2)c2ccccc2)cc1`, the molecule was called inactive in assay [1], in assay [8], in assay [5], in assay [6] and in assay [7]. Further, the Potency result in [4] was “inactive”. The Potency in assay [10] is 54.4 µM (active).
On to `CC(C)NC(=O)c1ccc(C=O)cc1`, for which the outcome in assay [1], in [2], in assay [3], in assay [8], in assay [5] and in assay [6] was inactive. The molecule was classed as inactive in assay [7]. Further, in [10], the Potency entry is “inactive”.
For `CC(S)C(C)S` (stereo not drawn), the Potency result in assay [9], in [4] and in assay [10] was “inactive” each time. In addition, the call in [2], in assay [3], in assay [8], in assay [5] and in assay [6] was inactive.
Turning to `N#Cc1cscn1`, the call in [2], in [3], in assay [8], in [5], in assay [6] and in assay [7] was inactive. For the same molecule, the Potency entry in assay [4] is “inactive”.
On to `Cc1ccc(N)cc1S(=O)(=O)O`, for which the Potency result in assay [9], in assay [4] and in [10] was “inactive” throughout. Further, the molecule was classed as inactive in assay [3], in assay [8], in assay [5], in [6] and in assay [7].
For `[O-][n+]1cccc(/C(Cl)=N/OC[C@@H](O)CN2CCCCC2)c1`, the Potency entry in assay [9], in [4] and in [10] was “inactive” throughout. Moreover, the outcome in assay [8], in assay [5], in assay [6] and in assay [7] was inactive.
With `CC(C)C[C@@H]1[C@H](c2ccccc2)OC(=O)N1CCCN1CCCCCC1`, the Potency result in [9], in assay [4] and in assay [10] was “inactive” in each case. The molecule was classed as inactive in assay [2], in [3], in assay [8] and in assay [7].
Turning to `CC(C)COC(=O)c1ccccc1`, the Potency entry in assay [9] and in assay [4] was “inactive” throughout. For the same molecule, the result in assay [2], in assay [3], in assay [8] and in [7] was inactive.

(Values after PubChem BioAssay (Tox21).)
